High-throughput results deposited in PubChem by Broad Institute.
aSyn 5UTR act: Activators via SNCA 5'UTR binding, MLPCN; actives 7.1% (n = 300,000); activity score, % (tested at 7.5 µM), hits read low; AID 1814; alpha-synuclein 5'UTR reporter, activators screen; in the data active = activity score below about -60%
Starred values were filed as active, the others as inactive. The list is a sample of the results.

SMILES	aSyn 5UTR act
COc1cc(-c2nnc3n2N=C(c2ccccc2)CS3)cc(OC)c1OC	63
CN1CCN(C2Cc3ccc(F)cc3Sc3cc(F)c(Cl)cc32)CC1 (centres undefined)	102
Nc1c(-c2cccs2)cnn1-c1nc(-c2ccc(F)cc2)cs1	-124*
CCCC(NCC(O)COc1ccc(-c2ccccc2)cc1)c1ccccc1 (centres undefined)	83
COc1ccc(CCNC(=O)c2nonc2N)cc1	-85*
CC(=O)Oc1ccc(Oc2ccc(-c3noc(C)n3)cc2)cc1	-77*
O=C(NC1CCCCC1)C(=S)NCCc1ccccc1	-62*
O=C(Cc1cccc2ccccc12)Nc1ccc(-c2cc3ccccc3oc2=O)cc1	65
O=C(Cc1ccc(Cl)cc1)N1CCc2ccccc2C1	-160*
COc1ccc(/C=C/C(=O)NC2CCCCCC2)cc1S(=O)(=O)N1CCOCC1	-75*
Fc1ccc(/C=N/Nc2cc(N3CCOCC3)ncn2)cc1	-88*
O=C(COc1ccccc1C(=O)c1cnn(-c2ccccc2)c1)Nc1ccccc1	-73*
CC[C@@]1(O)C(=O)OCc2c1cc1n(c2=O)Cc2cc3c(N)cccc3nc2-1	103
Cc1sc(NC(=O)c2ccc(=O)n(C)n2)nc1-c1ccccc1	-95*
Cc1ccc(S(=O)(=O)/N=C2/C=C(C3C(=O)CC(C)(C)CC3=O)C(=O)c3ccccc32)cc1	-180*
Nc1ccc2oc3ccccc3c2c1	-101*
O=C(COC(=O)c1cc(=O)[nH]c2ccccc12)Nc1nc(-c2ccccc2)cs1	-73*
CN(C)CCNc1nc2sc3c(c2c(=O)n1CCc1ccccc1)CCCCC3	-87*
CC(/C=N/NC(=O)c1cc(-c2ccncc2)nc2ccccc12)=C\c1ccco1	86
CCc1cc(CNC(=O)CCc2nnc(CCCc3ccccc3)o2)on1	-129*
c1ccc(N/N=C(\Cc2nc3ccccc3[nH]2)c2ccccc2)cc1	-102*
CCC(C)(C)C1CCC(=NNC(=S)Nc2ccccc2)CC1 (centres undefined)	-124*
Cc1ccc(OCCCSc2ncccn2)cc1C	-104*
N/C(CS(=O)(=O)c1ccccn1)=N\OC(=O)c1ccccc1Cl	-114*
O=C(NCCc1ccccc1F)C(=O)Nc1nccs1	-122*
SMILES	aSyn 5UTR act
CC1Sc2n(c3ccccc3[n+]2C)N=C1c1ccccc1 (centres undefined)	-63*
CCCS(=O)(=O)c1nc(S(=O)(=O)c2ccc(C)cc2)c(N2CCN(CCO)CC2)s1	-98*
c1cncc(CSc2ccc(-c3ccc4c(c3)OCO4)nn2)c1	-109*
CCCC(=O)Nc1nc(-c2ccc(Cl)s2)cs1	-114*
c1ccc(-c2cn3c4c(sc3n2)CCCC4)cc1	117
Cc1cc(N)n(-c2nc3ccccc3s2)n1	-157*
CCN(CC)c1ccc(NC(=O)C2CC3CCC2C3)cc1 (centres undefined)	-68*
Cn1cc(-c2nc3ccccc3[nH]2)c2ccccc21	-124*
O=c1cc(-c2ccc3c(c2)OCCO3)oc2ccc(Cl)cc12	-149*
O/N=C/c1ccc(OCc2ccccc2)c(Cl)c1	-104*
Cc1ccc(NC(=S)c2ccc(N(C)C)cc2)cc1	55
COc1ccc(-c2ccc(SCC(=O)Nc3cccc(C(C)=O)c3)nn2)cc1OC	-82*
Cc1ccc(C)c(S(=O)(=O)N2CCN(Cc3ccc(O)c4ncccc34)CC2)c1	74
COc1ccc(OCc2cc(C(=O)NCc3nc(C)cs3)no2)c(Cl)c1	-94*
COc1ccc(C)cc1-n1nnnc1SCc1nc2ccccc2s1	-148*
Cc1nc(N)sc1N=Nc1ccc(F)cc1	-107*
Cc1cccc(NC(=O)c2cc(-c3cc(Cl)ccc3O)n[nH]2)c1	-224*
Cc1ccc(COc2cccc(/C=N/NC(=O)c3nnn(-c4nonc4N)c3C)c2)cc1	-152*
CCN1/C(=C/C(C)=C/c2sc3ccccc3[n+]2CC)Sc2ccccc21	100
c1ccc(-c2csc(Nc3cccnc3)n2)cc1	-164*
CC(=O)c1ccc(NC(=O)c2noc3c2CCC3)cc1	71
COc1ccccc1N1CCN(/N=C/C=C\c2ccco2)CC1	-136*
COc1ccc(-c2cc3ncc(-c4ccccc4)c(N)n3n2)cc1	-96*
COc1cc(/C=N\n2nnnc2N)ccc1OCc1ccc(F)cc1	-65*
O=[N+]([O-])c1ccc(N2CCN(c3ccccc3F)CC2)nc1	-66*
SMILES	aSyn 5UTR act
Cc1ccc(C(=O)Cn2nnc3ccccc32)cc1	-161*
Cc1nc(-c2ccc([N+](=O)[O-])cc2)nc2[nH]ccc(=O)c12	-202*
c1ccc(Cn2ccc(-c3cnc(-c4ccccc4)s3)n2)cc1	-106*
COC(=O)c1ccc(NC(=O)c2cc3sccc3n2C)cc1	-79*
Cc1ccc(COc2ccc(-c3nnco3)cc2)cc1	-118*
Cc1cc(NC(=O)C(Cl)c2ccccc2)no1 (centres undefined)	-74*
Cn1c(=O)c2c(nc(NCC3CCCC(CN)C3)n2Cc2ccc(Cl)cc2Cl)n(C)c1=O (centres undefined)	-84*
FC(F)(F)c1ccc(Nc2nnnc3ccccc23)cc1	-140*
Cn1cccc1C1C=C(c2ccc(C(C)(C)C)cc2)Nc2ncnn21 (centres undefined)	-114*
Cc1nc(NC(=O)CCc2ccccc2)sc1C	-86*
COc1ccc(C2=NN(c3nc(-c4ccc(CNC(C)=O)cc4)cs3)C(c3ccco3)C2)cc1 (centres undefined)	-78*
COc1ccc(-c2oc3cc(OC)c(O)c(OC)c3c(=O)c2OC)cc1O	65
CCOC(=O)c1ccc2[nH]c(C)c(C)c2c1	-86*
COC(=O)c1ccc(-c2noc(CN3C[C@H]4CC[C@H]3C4)n2)cc1	-119*
Cn1cccc1-c1nc2ccc(NC(=O)c3cccs3)cc2[nH]1	-115*
CCC(=O)NC(c1ccco1)c1cc(Cl)c2cccnc2c1O (centres undefined)	100
O=C(Nc1nccs1)c1ccc(CSc2ccccc2)o1	-126*
O=c1[nH]n(Cc2ccccc2)c(=O)c2ccccc12	-68*
O=C(CSc1ccccc1)Nc1ccc(N2CCOCC2)cc1	-116*
COc1ccc(-c2nn(-c3ccccc3)cc2/C=N/NS(=O)(=O)c2ccccc2)cc1	-62*
COc1ccc(OC)c(/C=N/N(C)c2ccccc2)c1	-187*
CC1CCN(Cc2c(C(=O)N/N=C/c3ccccc3O)nnn2-c2nonc2N)CC1	65
O=C(COc1ncnc2cc(Cl)ccc12)c1ccc2c(c1)OCCO2	-92*
Cc1nc(NC(=O)C23CC4CC(CC(C4)C2)C3)sc1Cc1ccc2c(c1)OCO2	-184*
O=[N+]([O-])c1cccc(-c2ccc(C(=S)N3CCOCC3)o2)c1	-107*
SMILES	aSyn 5UTR act
CC1(C)Cc2c(sc3nc(-c4cccs4)n(N)c(=O)c23)CO1	-116*
CC(C)CCSc1nc2ccccc2[nH]1	-107*
C/C(=N\NC(=O)c1nn(C)c(C)c1Br)c1ccc(NC(=O)c2ccc(C)s2)cc1	-149*
S=C(NCCc1ccc(Cl)cc1)NC1CCCCC1	-111*
OC[C@H]1O[C@@H](n2cnc3c(Nc4ccccc4)ncnc32)[C@H](O)[C@@H]1O	-79*
COc1ccc(NC(=O)COc2ccc(/C=N/NC(=O)c3cccnc3)cc2OC)cc1	-105*
Cc1nc(Nc2ccccc2)sc1C	-112*
COc1ccccc1NC(=O)C/C(C)=N/NC(=O)c1ccccn1	-103*
CCOc1ccccc1-c1nc(-c2ccc(C)nc2OC)no1	-207*
CCN(CC)C(=O)Oc1ccc2c(c1)O/C(=C\c1ccco1)C2=O	-116*
O=C(Oc1ccc(NC2=C(Cl)C(=O)c3ccccc3C2=O)cc1)c1ccc([N+](=O)[O-])cc1	-109*
O=c1c2ccccc2[nH]c(=S)n1CCc1ccccc1	-123*
N/C(=N\OC(=O)Cc1ccc(-c2ccccc2)cc1)c1ccccn1	-66*
Cc1ccccc1CSc1nnc(-c2cnccn2)n1C	-105*
